Test systems include EKVX NSCLC; SN12C renal; TK-10 renal; ACHN renal; CAKI-1 renal; CCRF-CEM leukemia; MOLT-4 leukemia; SR leukemia; RPMI-8226 leukemia; OVCAR-8 ovarian; OVCAR-5 ovarian; OVCAR-4 ovarian; SK-OV-3 ovarian; IGROV1 ovarian; OVCAR-3 ovarian; HS 578T breast; NCI/ADR-RES ovarian; T-47D breast; A498 renal; UO-31 renal.
What all share (assay): NCI-60 one-dose screen, 48 h (100 = growth as untreated, 0 = no growth, -100 = all killed)
Common to all, as to details: 10 µM unless noted

About 83,000 compounds went through this panel and 20% of them were active in at least one assay; those are over-represented in the sample as a whole.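 Values shown are percent growth following 48 h exposure of cells in 96-well plates to a single concentration of compound; below 10 was considered active.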 Values without a mark were called inactive. Calls of active or inactive are those of the source.

`O=C(N/N=C/c1ccc([N+](=O)[O-])o1)c1[nH]c2ccc(Br)cc2c1-c1ccccc1`: the growth is 39.2% in the assay on EKVX NSCLC; 21.9% with SN12C renal; 78.7% in the assay with TK-10 renal; 16.1% in the assay on ACHN renal; 20.3% in the assay with CAKI-1 renal; 7.85% (active) in the assay with CCRF-CEM leukemia. Moreover, the growth is 5.69% (active) in the assay on MOLT-4 leukemia; 6.28% (active) with SR leukemia; 0.483% (active) in the assay with RPMI-8226 leukemia; -5.13% (active) with OVCAR-8 ovarian; 35.7% in the assay with OVCAR-5 ovarian; 38.2% with OVCAR-4 ovarian. The growth in the assay on SK-OV-3 ovarian was 30.4%; in the assay on IGROV1 ovarian it was 15.6%; in the assay on OVCAR-3 ovarian it was 21.9%; with HS 578T breast, 8.44% (active); with NCI/ADR-RES ovarian it was 18.7%; in the assay with T-47D breast, 53.9%.
On to `O=C1/C(=C/C2=Cc3ccccc3OC2)SC(=S)N1c1ccc(F)cc1`, for which the growth in the assay with EKVX NSCLC is 94.7%; in the assay on SN12C renal, 93%; in the assay with ACHN renal it was 76%; in the assay with A498 renal, 71.6%; in the assay on CCRF-CEM leukemia, 109%; in the assay on RPMI-8226 leukemia, 104%. The growth was 105% in the assay with OVCAR-8 ovarian; 100% in the assay on OVCAR-5 ovarian; 96.1% in the assay on OVCAR-4 ovarian; 108% in the assay with SK-OV-3 ovarian; 95.9% with IGROV1 ovarian; 109% with OVCAR-3 ovarian. Further, the growth in the assay on HS 578T breast was 99.2%; in the assay on NCI/ADR-RES ovarian, 108%; in the assay with T-47D breast it was 87.7%.
Consider `N[C@@H](Cc1cn(-c2c3ccccc3nc3ccccc23)nn1)C(=O)O`, for which the growth in the assay on EKVX NSCLC is 101%; in the assay with UO-31 renal it was 89.6%; with TK-10 renal, 140%; in the assay with ACHN renal, 93.5%; with CAKI-1 renal it was 93.8%; in the assay on A498 renal, 102%. In addition, the growth is 97.3% in the assay on CCRF-CEM leukemia; 99.9% in the assay with RPMI-8226 leukemia; 103% with OVCAR-8 ovarian; 99.2% with OVCAR-5 ovarian; 101% with OVCAR-4 ovarian; 87.7% with SK-OV-3 ovarian. The growth is 97.5% with IGROV1 ovarian, 99.8% in the assay with HS 578T breast, 105% in the assay on NCI/ADR-RES ovarian and 96.2% with T-47D breast.
`C[C@@H](Nc1c(C#N)cnc2ccc(-c3cnc(N)nc3)cc12)c1ccccc1`: the growth with EKVX NSCLC is 4.11% (active); in the assay on UO-31 renal, 4.65% (active); in the assay with ACHN renal, 6.57% (active); in the assay with CAKI-1 renal, 1.83% (active); in the assay with A498 renal it was -37.8% (active); in the assay on CCRF-CEM leukemia, 14%. The growth in the assay with MOLT-4 leukemia was 0.24% (active); with SR leukemia, 7.92% (active); with RPMI-8226 leukemia, -26.9% (active); in the assay on OVCAR-8 ovarian, 17.1%; in the assay with OVCAR-5 ovarian, 20.9%; in the assay on OVCAR-4 ovarian, 4.34% (active). Besides, the growth in the assay with SK-OV-3 ovarian was -2.04% (active); with IGROV1 ovarian, -32.6% (active); in the assay on OVCAR-3 ovarian, 9.52% (active); in the assay with HS 578T breast, -13.6% (active); in the assay on NCI/ADR-RES ovarian, 22.5%; with T-47D breast, 3.05% (active).
Regarding `CN1C(=S)N(C)C2C1NN=C1SC(c3ccccc3)=CC(=O)N12` (stereo not given), the growth with EKVX NSCLC was 80.9%; with UO-31 renal, 88.3%; in the assay with TK-10 renal it was 97.7%; in the assay on ACHN renal, 96.8%; in the assay on A498 renal it was 103%; in the assay on CCRF-CEM leukemia, 91%. Moreover, the growth in the assay on MOLT-4 leukemia is 89.8%; in the assay on SR leukemia, 65.4%; in the assay with RPMI-8226 leukemia it was 93.9%; with OVCAR-8 ovarian, 94.4%; in the assay with OVCAR-5 ovarian, 103%; in the assay with OVCAR-4 ovarian, 85.7%. Further, the growth in the assay with SK-OV-3 ovarian is 102%; in the assay on IGROV1 ovarian, 97.5%; in the assay on OVCAR-3 ovarian it was 107%; in the assay with HS 578T breast, 107%; with NCI/ADR-RES ovarian it was 97.6%; in the assay with T-47D breast, 69.5%.
Turning to `CCCCN1C(=O)/C(=c2\sc3n(c2=O)C2C(NN=3)N(CC)C(=O)N2CC)c2cc(Cl)ccc21` (stereo not given), the growth with EKVX NSCLC is 80.7%; in the assay on TK-10 renal, 132%; in the assay with ACHN renal it was 64.5%; in the assay on CAKI-1 renal it was 50.7%; in the assay on A498 renal, 27.6%; in the assay with CCRF-CEM leukemia, 72.2%. Also, the growth is 74.5% with MOLT-4 leukemia; 14.1% in the assay with SR leukemia; 70.2% with RPMI-8226 leukemia; 95.6% with OVCAR-8 ovarian; 92.7% in the assay on OVCAR-5 ovarian; 89.7% in the assay with OVCAR-4 ovarian. Also, the growth in the assay on SK-OV-3 ovarian is 106%; with IGROV1 ovarian, 65.3%; in the assay with OVCAR-3 ovarian it was 71.8%; in the assay with HS 578T breast it was 66.9%; with NCI/ADR-RES ovarian, 79.4%; in the assay with T-47D breast, 75%.
For `C[C@@H]1CN(c2ccc3ncc(C#Cc4cncc(C(=O)Nc5ccc(CN6CCN(C)CC6)c(C(F)(F)F)c5)c4)n3n2)C[C@H](C)O1`, the growth with EKVX NSCLC is -18.9% (active); in the assay with TK-10 renal, -91.1% (active); in the assay with ACHN renal it was -94% (active); with CAKI-1 renal it was -94.1% (active); with A498 renal, -90.4% (active); in the assay on CCRF-CEM leukemia, 3.83% (active). In addition, the growth in the assay on MOLT-4 leukemia was 1.65% (active); with SR leukemia, -24.3% (active); with RPMI-8226 leukemia, -2.52% (active); in the assay on OVCAR-8 ovarian, 0.405% (active); in the assay with OVCAR-5 ovarian it was -35.4% (active); in the assay with OVCAR-4 ovarian, -10.1% (active). The growth was -76.5% (active) in the assay with SK-OV-3 ovarian; -5.72% (active) in the assay with IGROV1 ovarian; -48.3% (active) in the assay with OVCAR-3 ovarian; -37% (active) with HS 578T breast; -8.65% (active) in the assay with NCI/ADR-RES ovarian; 15% in the assay on T-47D breast.
In the case of `COc1ccc(/C=N/NC(=O)c2[nH]c3ccc(Br)cc3c2-c2ccccc2)s1`, the growth in the assay with EKVX NSCLC was 42.8%; in the assay on UO-31 renal it was 45.1%; in the assay with TK-10 renal, 122%; in the assay on ACHN renal, 27%; with CAKI-1 renal, 24.5%; in the assay with CCRF-CEM leukemia it was 9.96% (active). Further, the growth with SR leukemia is 5.56% (active); in the assay with OVCAR-8 ovarian, 12.3%; in the assay on OVCAR-5 ovarian, 51.2%; with OVCAR-4 ovarian, 75.5%; with SK-OV-3 ovarian, 25.7%; in the assay with IGROV1 ovarian, 18%. Further, the growth in the assay on OVCAR-3 ovarian is 22.8%; in the assay with HS 578T breast, 29.9%; in the assay with NCI/ADR-RES ovarian, 15.8%; in the assay with T-47D breast it was 73.2%.
For `CN(C)CCCOc1c2ccc(Cl)cc2nc2c1oc1ccccc12`, the growth with EKVX NSCLC is -41.6% (active); in the assay on UO-31 renal, -51.9% (active); with ACHN renal it was -6.02% (active); with CAKI-1 renal, 1.08% (active); in the assay with A498 renal, -91.8% (active); in the assay on MOLT-4 leukemia, -17% (active). For the same compound, the growth was -34.2% (active) in the assay on SR leukemia; -17.8% (active) in the assay with OVCAR-8 ovarian; 4.62% (active) with OVCAR-5 ovarian; 1.72% (active) in the assay on OVCAR-4 ovarian; -8.76% (active) in the assay with SK-OV-3 ovarian; -8.93% (active) with IGROV1 ovarian. Moreover, the growth in the assay on OVCAR-3 ovarian was -10.4% (active); in the assay on HS 578T breast it was 5.22% (active); with NCI/ADR-RES ovarian, 3.15% (active); with T-47D breast, 13.5%.
On to `COc1ccc(NC2=C(Cl)C(=O)C(C)=C(C)C2=O)cc1OC`, for which the growth in the assay with EKVX NSCLC is 74.3%; in the assay on UO-31 renal, 90.3%; in the assay with TK-10 renal, 170%; in the assay with ACHN renal, 91.4%; with CAKI-1 renal, 89.4%; in the assay on A498 renal, 93.2%. The growth with CCRF-CEM leukemia was 15.3%; with MOLT-4 leukemia, 40.1%; in the assay with SR leukemia, 84.5%; with RPMI-8226 leukemia it was 88.7%; with OVCAR-8 ovarian it was 97.5%; in the assay on OVCAR-5 ovarian it was 103%. The growth in the assay on OVCAR-4 ovarian was 22%; in the assay on IGROV1 ovarian it was 39.7%; in the assay on OVCAR-3 ovarian, 95.6%; in the assay on HS 578T breast it was 91.2%; in the assay with T-47D breast it was 23.5%.

The values are drawn from PubChem BioAssay (NCI).
